Data published in the supplement of paper PMC10732440.
± gives the standard deviation of the averaged measurements.

The compounds below were run on Caenorhabditis elegans N2 infected with Nematocida parisii ERTm1 (assay: progeny production relative to DMSO uninfected control; higher = more progeny despite microsporidia infection (inhibition of infection with low host toxicity)). Conditions: infection time 6 days; 40 µM.
Procedure: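 Bleach-synchronised C. elegans N2 L1 larvae (100 per well) were grown in 96-well plates in K-medium with 5x E. coli OP50 and 15,000 N. parisii spores/uL, plus Pandemic Response Box compound at 100 uM or 40 uM (1% DMSO), for 6 days at 21 C with shaking. Worms were stained with Rose Bengal, scanned on a flatbed scanner and counted with WorMachine. Progeny production is given as % of the DMSO uninfected control (triplicate wells), so higher values mean the compound restores progeny despite infection.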

| Compound | progeny production [%] |
| --- | --- |
| Nc1nnnn1CCOc1c2[nH]c3ccc(Cl)cc3c2cc2c1[nH]c1ccc(Cl)cc12 | 5.74 ± 5.8 |
| CN1c2ccc(Cl)cc2N(c2ccccc2)C(=O)c2cn(Cc3ccc(CN4CCOCC4)cc3)nc21 | 5.41 ± 0.76 |
| CC(C)(C)c1ccc(OCCn2nc(C(=O)O)c3ccccc3c2=O)cc1 | 4.58 ± 1.4 |
| CCCCc1ccc(S(=O)(=O)Nc2cc(C)on2)cc1 | 7.98 ± 1.1 |
| O=C(Nc1cccc(C2=NCCN2)c1)c1ccc(-c2ccc(C(=O)Nc3cccc(C4=NCCN4)c3)cc2)cc1 | 7.71 ± 2.9 |
| Cc1ccc(NC(=O)c2cc(Cl)ccc2O)cc1 | 8.65 ± 5.8 |
| O[C@@](Cn1cnnn1)(c1ccc(F)cc1F)C(F)(F)c1ccc(-c2ccc(OCC(F)(F)F)cc2)cn1 | 3.9 ± 1.3 |
| O=S(=O)(NCB(O)O)c1ccc(-c2nnn[nH]2)cc1C(F)(F)F | 7.63 ± 2.6 |
| O=C(Nc1ccc(-c2ccccc2)cc1)C1=C(O)C(Cc2ccccc2)OC1=O (stereo not given) | 5.44 ± 3.9 |
| CC(C)(C)c1ccc(Oc2ccc(N)cc2)cc1 | 3.17 ± 1.1 |
| c1ccc(-c2nnc3c4ccccc4c(N4CCNCC4)nn23)cc1 | 2.73 ± 0.97 |
| O=C(c1cc(O)nc2ccccc12)N1CCN(c2ccccc2)CC1 | 5.44 ± 4.1 |
| CCc1cc(O)c(Oc2ccc(C(N)=O)cc2F)cc1F | 3.13 ± 2.7 |
| NC(=O)c1ccccc1NC(=O)c1ccc(C(=O)Nc2ccccc2C(N)=O)cc1 | 8.47 ± 2.6 |
| O=c1cc(OCc2ccccc2)ccn1Cc1ccccc1 | 5.55 ± 1.6 |
| CS(=O)(=O)c1ccc(Oc2ccc(Cl)cc2)cc1 | 2.98 ± 0.48 |
| NC(=O)C(c1ccccc1)(c1ccccc1)[C@H]1CCCN(CCc2ccc3c(c2)CCO3)C1 | 7.34 ± 0.47 |
| COc1ccccc1NC(=O)c1ccccc1Sc1ccc([N+](=O)[O-])cc1 | 6.65 ± 3.2 |
| Cc1c(OCC(F)(F)F)ccnc1C[S+]([O-])c1nc2ccccc2[nH]1 (stereo not given) | 6.74 ± 4.3 |
| O=C(O)c1ccccc1Sc1ncnc2sc3c(c12)CCC3 | 3.94 ± 1.7 |

Same assay, conditions: infection time 6 days; 100 µM

| Compound | progeny production [%] |
| --- | --- |
| Nc1nnnn1CCOc1c2[nH]c3ccc(Cl)cc3c2cc2c1[nH]c1ccc(Cl)cc12 | 8.85 ± 7.7 |
| CN1c2ccc(Cl)cc2N(c2ccccc2)C(=O)c2cn(Cc3ccc(CN4CCOCC4)cc3)nc21 | 6.28 ± 3 |
| CC(C)(C)c1ccc(OCCn2nc(C(=O)O)c3ccccc3c2=O)cc1 | 12 ± 6.5 |
| CCCCc1ccc(S(=O)(=O)Nc2cc(C)on2)cc1 | 25 ± 22 |
| O=C(Nc1cccc(C2=NCCN2)c1)c1ccc(-c2ccc(C(=O)Nc3cccc(C4=NCCN4)c3)cc2)cc1 | 27.6 ± 16 |
| Cc1ccc(NC(=O)c2cc(Cl)ccc2O)cc1 | 8.35 ± 5.3 |
| O[C@@](Cn1cnnn1)(c1ccc(F)cc1F)C(F)(F)c1ccc(-c2ccc(OCC(F)(F)F)cc2)cn1 | 11.8 ± 2.2 |
| O=S(=O)(NCB(O)O)c1ccc(-c2nnn[nH]2)cc1C(F)(F)F | 22.1 ± 6.9 |
| O=C(Nc1ccc(-c2ccccc2)cc1)C1=C(O)C(Cc2ccccc2)OC1=O (stereo not given) | 6.02 ± 4.2 |
| CC(C)(C)c1ccc(Oc2ccc(N)cc2)cc1 | 11.1 ± 5.3 |
| c1ccc(-c2nnc3c4ccccc4c(N4CCNCC4)nn23)cc1 | 15.6 ± 12 |
| O=C(c1cc(O)nc2ccccc12)N1CCN(c2ccccc2)CC1 | 9.85 ± 7.2 |
| CCc1cc(O)c(Oc2ccc(C(N)=O)cc2F)cc1F | 8.3 ± 5.3 |
| NC(=O)c1ccccc1NC(=O)c1ccc(C(=O)Nc2ccccc2C(N)=O)cc1 | 11.6 ± 6.2 |
| O=c1cc(OCc2ccccc2)ccn1Cc1ccccc1 | 13.9 ± 13 |
| CS(=O)(=O)c1ccc(Oc2ccc(Cl)cc2)cc1 | 13.1 ± 9.1 |
| NC(=O)C(c1ccccc1)(c1ccccc1)[C@H]1CCCN(CCc2ccc3c(c2)CCO3)C1 | 15.2 ± 18 |
| COc1ccccc1NC(=O)c1ccccc1Sc1ccc([N+](=O)[O-])cc1 | 14.7 ± 2.9 |
| Cc1c(OCC(F)(F)F)ccnc1C[S+]([O-])c1nc2ccccc2[nH]1 (stereo not given) | 11 ± 6.1 |
| O=C(O)c1ccccc1Sc1ncnc2sc3c(c12)CCC3 | 25.2 ± 16 |
